Screens from PubChem.
Compounds with a hit are over-represented: about 5.6% of the library has one in this group of screens.
PKM2 activator = activators of human pyruvate kinase M2. P14618. purified PKM2, Kinase-Glo ATP luminescence, activation; response scale: 0% is enzyme alone, no compound. Potency, µM (series often up to 57.5 µM), inactives show at the highest dose activation, usual class: activators. 260,000 compounds, 0.34% hits. AID 1631; note: potency is the fitted concentration of half-maximal effect; nearly all actives have a fitted effect of over 55% in size
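Kinase-Glo luminescence reports ATP generated from ADP (0.1 mM) and PEP (0.5 mM) by purified hPK-M2 after 1 h at room temperature, pH 7.2 imidazole buffer; intermediate enzyme activity allows detecting inhibitors and activators.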
RORgamma inh = inhibitors of mouse ROR gamma transcriptional activity; P51450; Potency, µM (titrated, usually from 53.6 µM), for the others: at the highest dose activity change, negative = inhibition, hits mostly inhibitors; 310,000 compounds, 5.4% hits; Drosophila S2 Gal4-RORgamma UAS-luciferase reporter, 20 h; AID 2551; note: potency is the fitted concentration of half-maximal effect; nearly all actives have a fitted effect of over 60% in size
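Drosophila S2 cells stably expressing Gal4-DBD/mouse RORγ fusion under metallothionein promoter plus UAS-luciferase; compound 1 h, then 700 uM CuSO4 induction for 20 h at ambient temperature; inhibition read as reduced luminescence.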
Six1-Eya2 blk = inhibitors of human Six1/Eya2 interaction | Q15475+O00167 | AID 651725 | activity change, % (test concentration not listed) | 360,000 compounds, 0.56% hits | AlphaScreen GST-Six1/His-Eya2 binding, biochemical; stronger effect = lower value; in the data active = activity change below about -65%; inconclusive = mostly about -30% to -63%
Target sequence (O00167 whole entry, looked up): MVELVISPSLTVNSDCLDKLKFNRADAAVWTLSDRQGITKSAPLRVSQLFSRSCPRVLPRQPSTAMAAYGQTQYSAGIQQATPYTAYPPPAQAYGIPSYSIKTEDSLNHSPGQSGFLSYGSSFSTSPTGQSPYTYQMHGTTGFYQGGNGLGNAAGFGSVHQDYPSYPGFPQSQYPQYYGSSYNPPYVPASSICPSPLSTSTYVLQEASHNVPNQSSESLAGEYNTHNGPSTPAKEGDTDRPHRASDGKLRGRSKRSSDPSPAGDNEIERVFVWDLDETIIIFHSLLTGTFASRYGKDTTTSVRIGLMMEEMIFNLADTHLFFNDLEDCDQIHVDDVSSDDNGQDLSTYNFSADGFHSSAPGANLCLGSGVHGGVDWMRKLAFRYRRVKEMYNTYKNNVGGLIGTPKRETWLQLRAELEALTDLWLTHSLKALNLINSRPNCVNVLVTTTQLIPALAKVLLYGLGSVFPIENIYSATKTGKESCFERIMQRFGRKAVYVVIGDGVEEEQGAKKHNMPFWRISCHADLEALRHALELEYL
Target sequence (Q15475 whole entry, looked up): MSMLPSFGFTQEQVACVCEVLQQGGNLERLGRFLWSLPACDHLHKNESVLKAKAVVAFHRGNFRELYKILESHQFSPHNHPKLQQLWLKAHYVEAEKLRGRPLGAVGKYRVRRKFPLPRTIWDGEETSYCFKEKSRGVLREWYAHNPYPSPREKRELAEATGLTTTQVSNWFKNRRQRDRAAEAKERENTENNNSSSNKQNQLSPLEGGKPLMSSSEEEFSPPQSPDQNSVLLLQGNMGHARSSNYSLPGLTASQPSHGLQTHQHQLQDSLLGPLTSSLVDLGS
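AlphaScreen with GST-Six1 and His-Eya2 (5X mix: 250 nM and 500 nM), glutathione donor and nickel acceptor beads; buffer 50 mM Tris pH 8.0, 300 mM NaCl, 1 mM TCEP; 1 h at 37 C in the dark.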
CtBP-E1A inh = inhibitors of CtBP/E1A interaction | activity change, % (concentration not given with the values) | AlphaScreen GST-E1A/His-CtBP binding, 1536-well; stronger effect = lower value | 340,000 compounds, 0.49% hits; in the data active = activity change below about -65%; inconclusive = mostly about -30% to -63%
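Steps: dispense buffer (Tris pH 8.0, NaCl 300 mM, TCEP 1 mM, BSA, Tween 20); add 5X protein mix (GST-E1A, His-CtBP, 125 nM each); pin 23 nL compound; 2 h at 37 °C, dark; add 5X beads (50 ug/mL); 1 h; read.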
VP16 counter = inhibits Gal4-VP16 luciferase reporter, ROR gamma counter-screen; Drosophila S2 Gal4-VP16 UAS-luciferase, luminescence, 20 h; Potency, µM (doses to about 53.6 µM), for the others: at the top dose activity, negative = inhibition, actives largely listed as inhibitors; AID 2546; 310,000 compounds, 3.5% hits;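 note: Gal4-VP16 expression switched on by copper sulfate through the metallothionein promoter; potency is the fitted concentration of half-maximal effect; nearly all actives have a fitted effect of over 50% in size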
The depositor's hits bear a star; ? = inconclusive; · = no result shown; [ ] = dose if it differs, or a comment. Unless noted, calls come from the whole dose curve; as a rule, active = well fitted curve in the direction sought with a large enough effect; inconclusive = small, poorly fitted or top-dose-only effect, or another doubt; inactive = no such curve, though single readings can be large; an effect the other way counts as inactive or inconclusive. % is set by controls: 0 for no effect and ±100 for the full control effect.

SMILES	PKM2 activator	RORgamma inh	Six1-Eya2 blk	CtBP-E1A inh	VP16 counter
CCNC(=S)NNC(=O)CCn1c2ccccc2c2ccccc21	-1.0%	?	-2.7	3.5	?
O=C(CCNC(=O)c1ccccc1Cl)Nc1ccncc1	0.8%	0.0%	2.0	2.9	-3.8%
CC1CC2C3CCC4=CC(=O)C=C[C@]4(C)[C@@]3(Cl)C(O)C[C@]2(C)C1(OC(=O)c1ccco1)C(=O)CCl (stereo partly specified)	·	15.8µM*	·	·	2.4%
O=c1[nH]c2ccc(Cl)cc2c(=O)n1Cc1ccco1	?	?	-6.5	4.2	?
Cc1[nH]c2ccccc2c1C(=O)C(C)OC(=O)c1ccc([N+](=O)[O-])o1 (stereo unspecified)	17.0%	14.1µM*	-25.0	-2.3	-22.9%
O=C(O)c1cccc(CSc2nnc(COc3ccccc3)o2)c1	-2.1%	-31.3%	24.9	12.8	?
CCOc1cccc(-c2c(C(=O)N/N=C/c3ccc(C)o3)nnn2-c2nonc2N)c1	·	10µM*	-10.7	-3.8	?
C[C@@H]1CCN(C(=O)[C@H](CCCNC(=N)N)NS(=O)(=O)c2cccc3c2NC[C@H](C)C3)[C@@H](C(=O)O)C1	·	-3.2%[10 µM]	·	·	-2.7%
CCNC(=S)N/N=C/c1ccccc1[N+](=O)[O-]	3.1%	4.47µM*	-6.3	-0.5	?
O=S(=O)(NCc1cccnc1)c1cccn1-c1ncc(C(F)(F)F)cc1Cl	22.4µM*	25.9%	6.9	1.3	-9.1%[10 µM]
O=C(Nc1ccc(F)c(Cl)c1)C1CC(=O)n2c(nc3ccccc32)N1 (stereo unspecified)	-27.6%	3.55µM*	-9.2	-5.2	?
Nc1cc(=O)nc(SCC(=O)Nc2ccccc2Cl)n1-c1ccccc1	·	18.3%	0.1	·	-6.3%
NC(=S)NNC(=O)c1cccc(Br)c1	-4.4%	6.31µM*	·	·	-28.4%
COc1ccc(C(=O)N/C(N)=N/c2nc3ccccc3o2)cc1	-4.3%	8.91µM*	-1.1	-1.2	?
Cc1nc2c(-c3ccc(F)cc3)c(C)[nH]n2c(=O)c1Cl	-3.5%	11.2µM*	-10.5	-4.3	11.2µM*
COc1cc(C(=O)NCCC(=O)N2CCCCC2)cc(OC)c1OC	·	12.4%	11.4	5.2	0.0%
CCc1c(-c2n[nH]c(=S)n2Cc2ccccc2)csc1C	-5.0%	2.24µM*	-0.6	-3.0	7.94µM*
CC1=CC2(O)OCCN(CCO)C2=CC1=O (stereo unspecified)	12.5%	15.8µM*	-1.8	-7.8	15.8µM*
CC1=C(C(=O)OCc2ccccc2)C(c2ccccc2)NC(=O)N1CCCCCC(=O)O (stereo unspecified)	-1.4%	43.9%	-0.8	2.0	21.0%
O=c1c2ccccc2nc2ccc(NCc3ccco3)nn12	3.0%	-7.5%	-68.5*	-81.0*	-11.9%
O=C(CN1CCN(c2ccccc2O)CC1)Nc1cccnc1Cl	0.3%	8.7%	10.2	8.2	-7.0%
Cn1ncc2c(NNC(=O)c3ccc(Cl)cc3Cl)ncnc21	-2.3%	6.31µM*	-9.9	-3.7	7.08µM*
Brc1ccc2nc3c(n2c1)CCCC3	-11.7%	12.6µM*	-6.8	-3.2	?
CCS(=O)(=O)N1Cc2ccccc2CC1C(=O)Nc1nnc(SCc2c(Cl)cccc2Cl)s1 (stereo unspecified)	-3.1%	5.01µM*	-7.0	-4.6	6.31µM*
NC(Cc1ccc(C(F)(F)F)cc1)c1csc(Nc2ccc(C(=O)NCc3ccco3)cn2)n1 (stereo unspecified)	·	·	-12.6	-21.6	·
SMILES	PKM2 activator	RORgamma inh	Six1-Eya2 blk	CtBP-E1A inh	VP16 counter
O=C(c1ccc(-c2ccccc2)cc1)C1CCCN(Cc2ccncc2)C1 (stereo unspecified)	-17.4%	11.2µM*	-3.1	-9.1	0.0%
O=S(=O)(Cc1ccccc1Cl)N1CCCC1	5.2%	2.2%	2.2	-78.7*	6.5%
COc1ccc(S(=O)(=O)N/N=C\c2ccc3c(c2)OCO3)c(OC)c1	2.2%	?	23.6	10.1	11.2µM*
Cc1cccc(OCC(=O)Nc2ccncc2)c1	·	·	-0.5	10.5	·
Cc1nn(-c2cc(C)c3ccccc3n2)c2c1CCC2	3.1%	2.24µM*	3.7	0.6	?
CCSC[C@H](NC(=O)[C@H](C)N)C(=O)N[C@@H](CC(=O)O)C(=O)N[C@H](C(=O)N[C@@H](C)C(=O)N[C@H](C(=O)N[C@@H](CSCC)C(=O)N[C@H](C(=O)N[C@H](C(=O)N[C@@H](Cc1cnc[nH]1)C(=O)N[C@@H](CCCNC(=N)N)C(=O)N[C@@H](CC(C)C)C(=O)N[C@@H](C)C(=O)NCC(=O)N[C@@H](CC(C)C)C(=O)N[C@@H](CC(C)C)C(=O)N[C@@H](CO)C(=O)N[C@@H](CCCNC(=N)N)C(=O)N[C@@H](CO)C(=O)NCC(=O)NCC(=O)N[C@H](C(=O)N[C@H](C(=O)N[C@@H](CCCCN)C(=O)N[C@@H](CC(N)=O)C(=O)N[C@@H](CC(N)=O)C(=O)N[C@@H](Cc1ccccc1)C(=O)N[C@H](C(=O)N1CCC[C@H]1C(=O)N[C@H](C(=O)N[C@@H](CC(N)=O)C(=O)N[C@H](C(=O)NCC(=O)N[C@@H](CO)C(=O)N[C@@H](CCCCN)C(=O)N[C@@H](C)C(=O)N[C@@H](Cc1ccccc1)C(N)=O)C(C)C)[C@@H](C)O)C(C)C)C(C)C)C(C)C)[C@@H](C)O)C(C)C)[C@@H](C)O)[C@@H](C)O	·	-1.7%	·	·	-1.0%
Cc1oc(-c2ccccc2Cl)nc1CSCC(=O)O	3.3%	-126.5%	9.8	-2.2	7.94µM*
O=C(CNC(=O)c1ccccc1F)OCCOc1cccc(Cl)c1	·	·	6.0	4.7	·
CN(C)S(=O)(=O)c1ccc(C(=O)NCCOc2ccccc2)cc1	3.4%	-1.8%	0.2	5.1	?
c1ccc2c(c1)CCN(c1nc(CN3CCOCC3)nc3sc4c(c13)CCCC4)C2	4.4%	11.2µM*	-18.8	-24.4	?
C=CCn1ccc(=O)nc1SC	·	·	-15.5	0.0	·
COc1ccccc1NC(=O)c1cc2c(CO)cnc(C)c2oc1=Nc1cc(OC)c(OC)c(OC)c1	·	18.9%	2.8	-0.4	-10.8%
Cc1cc(NC(=O)CSc2nc3c(c(=O)n(C)c(=O)n3C)n2C(C)C)no1	28.2µM*	10.2%	-1.8	-2.1	-0.3%
CCOC(=O)c1c(-c2ccc(C)o2)csc1NC(=S)NC(=O)c1cccs1	?	1.41µM*	-9.3	3.9	2.51µM*
O=CN1CCN(C(=S)NC(=O)c2ccc(Cl)cc2)CC1	-0.7%	·	16.4	3.5	·
COc1cccc(CN(c2ccccc2C(=O)O)S(=O)(=O)c2ccc(C)cc2)c1	·	·	-11.6	4.4	·
Cc1cccc(C(=O)N2CCNC(=O)C2CC(=O)Nc2cccc(Cl)c2)c1 (stereo unspecified)	-3.3%	6.5%	0.2	-0.8	-8.8%
Cc1cc(C)c(-n2c(SCc3nc4ccccc4s3)n[nH]c2=O)c(C)c1	2.8%	?	-15.4	-13.6	3.16µM*
CCC(=O)NC(=S)Nc1cccc(Cl)c1N1CCCC1	-0.4%	1.12µM*	33.7	5.1	?
CN(Cc1ccccc1)S(=O)(=O)c1ccc(NC(=S)NC(=O)C2CCCCC2)cc1	4.3%	8.91µM*	-0.6	0.0	7.94µM*
Cc1cc2nc3n(c2cc1C)CCCN3	0.2%[11.5 µM]	1.58µM*	1.1	·	-10.0%
O=C(O)CCCNC(=O)OCc1ccccc1	-3.3%	?	28.8	4.2	6.31µM*
c1ccc(-c2nc(-c3ccncc3)n[nH]2)nc1	-28.3%	5.01µM*	-89.5*	-1.5	12.6µM*
CC(C)(C)NC(=S)NC(C)(C)C	-2.8%	11.2µM*	-7.2	1.8	?
CC(C)C[C@@H](CO)N1CCN(Cc2cccc(C#N)c2)CCC1=O	3.0%	-7.7%	5.7	6.9	2.6%
CCCn1c(=S)[nH]c2cc(C(=O)N3CCN(c4ccccc4)CC3)ccc2c1=O	·	·	4.1	4.7	·
CNC(=S)Nc1cc2oc3ccccc3c2cc1OC	0.0%	7.94µM*	-5.7	-2.3	12.6µM*
